# Bioassay records as filed in PubChem BioAssay.
# SMN2 splice enh = increases expression of the SMN2 splice variant; HEK293 SMN2-luciferase splicing reporter, luminescence, 30-36 h; Potency, µM (doses to about 46.1 µM), without a hit: top-dose activity change, positive = activation, most hits filed as activators; hit rate 2.8% among 210,000; note: % of control where 0% means no effect; nearly all actives have a fitted effect of over 55% in size
#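 HEK293 cells carry an SMN2 […]–luciferase reporter in which exon 7 inclusion puts luciferase in frame. Cells were plated 10-12 h before compound addition, then incubated 30-36 h at 37C. ONE-Glo luminescence was read; sodium butyrate at 4.5 mM final served as control.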
# ELG1 genotox = inducers of genotoxicity in HEK293T ELG1-luciferase cells. HEK293T ELG1-luciferase reporter, luminescence, 16 h. Potency, µM (titrated, usually from 46 µM), for inactives: top-dose activity change, positive = activation, most hits filed as activators. hit rate 1.3% among 330,000; note: % of control where 0% means no effect; nearly all actives have a fitted effect of over 60% in size
#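 Genotoxic stress is detected as increased luminescence from luciferase-tagged ELG1 in HEK293T cells, measured with ONE-Glo after a 16 hr treatment at 37 °C.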
# NPC1 promoter act = activators of NPC1 promoter. Huh7 NPC1 promoter luciferase reporter, 24 h. Potency, µM (top dose mostly 9.22 µM), inactives show top-dose activation, most hits filed as activators. hit rate 2.4% among 320,000. AID 485313; note: % of control where 0% means no effect; nearly all actives have a fitted effect of over 60% in size
#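 Luminescence from an NPC1 promoter-driven luciferase reporter in stably transfected Huh7 cells was measured after 24 h compound treatment at 37 °C, followed by 10 min ambient incubation with luciferase detection reagent.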
# Rab9 promoter act = activates the Rab9 promoter | Huh7 Rab9 promoter-luciferase reporter, luminescence, 24 h | Potency, µM (titrated, usually from 9.22 µM), for the others: at the top dose activation, negative = inhibition, most hits filed as activators | hit rate 2.8% among 320,000; note: % of control where 0% means no effect; nearly all actives have a fitted effect of over 60% in size
#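 Cells were plated at 1500 per well in reduced-serum medium with 10% FBS and left 2 h. Compound in DMSO was then added for 24 h at 37 °C. Reporter signal was read by luminescence after 10 min with luciferase detection reagent.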
# ELG1 DNA repair = ELG1-dependent DNA repair inhibition; HEK293T ELG1-luciferase reporter, luminescence, 16 h; DNA damage induced by 5-fluorouridine; Potency, µM (doses to about 46.1 µM), inactives show at the top dose activity change, negative = inhibition, hits mostly inhibitors; hit rate 2.3% among 330,000; note: % is set by controls: 0 for no effect and ±100 for the full control effect; nearly all actives have a fitted effect of over 55% in size
#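 Step one: seed 2,000 cells per well. Step two: pin-transfer compound or DMSO alongside 5-fluorouridine. Step three: incubate 16 hr, 37 °C, 5% CO2. Step four: add ONE-Glo, wait 30 min, read luminescence.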
# FLuc counter = firefly luciferase modulation, counter-screen for miR-21 project. Potency, µM (highest dose often 57.5 µM), inactives show at the highest dose activity change, negative = inhibition, usual class: inhibitors. AID 588342. purified FLuc, Km substrates, luminescence inhibition. hit rate 6.9% among 360,000;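 note: plate controls were vehicle for no effect and reference inhibitor for full effect; nearly all actives have a fitted effect of over 55% in size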
# Target sequence (P08659 whole entry, looked up): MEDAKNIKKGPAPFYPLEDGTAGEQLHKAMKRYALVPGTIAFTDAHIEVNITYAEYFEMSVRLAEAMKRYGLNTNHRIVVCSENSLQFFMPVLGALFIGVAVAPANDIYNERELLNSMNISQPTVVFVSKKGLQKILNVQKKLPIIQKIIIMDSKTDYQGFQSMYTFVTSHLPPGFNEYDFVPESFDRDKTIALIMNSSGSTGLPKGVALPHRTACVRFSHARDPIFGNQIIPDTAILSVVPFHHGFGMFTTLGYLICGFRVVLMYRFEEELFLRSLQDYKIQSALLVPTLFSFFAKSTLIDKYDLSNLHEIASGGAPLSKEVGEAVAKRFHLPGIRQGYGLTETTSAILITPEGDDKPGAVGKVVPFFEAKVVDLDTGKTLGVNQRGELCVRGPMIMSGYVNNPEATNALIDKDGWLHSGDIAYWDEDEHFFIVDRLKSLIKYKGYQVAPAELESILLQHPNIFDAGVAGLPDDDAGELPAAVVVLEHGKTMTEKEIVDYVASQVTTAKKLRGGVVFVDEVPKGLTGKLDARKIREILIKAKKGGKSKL
#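 Biochemical qHTS of compounds, final roughly 60 µM downward over six points, against 10 nM purified firefly luciferase using Km concentrations of substrates (10 uM D-luciferin, 10 uM ATP) in Tris acetate pH 7.5 buffer; luminescence output.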
# ELG1 FLuc counter = luciferase inhibition in cell-free luciferin readout for ELG1 hits; shares compounds with ELG1 DNA repair; cell-free firefly luciferase luminescence counter-screen, ViewLux; AID 624247; hit rate 3% among 350; Potency, µM (highest dose often 46.1 µM), without a hit: top-dose activity change, negative = inhibition, hits mostly inhibitors; note: % is set by controls: 0 for no effect and ±100 for the full control effect
# ELG1-Luc inh = inhibits ELG1-dependent DNA repair in HEK293T cells, confirmed; HEK293T ELG1-luciferase levels, luminescence; cells co-treated with 5-fluorouridine; hit rate 68% among 670; shares compounds with ELG1 DNA repair; Potency, µM (series often up to 46.1 µM), without a hit: at the highest dose activity change, negative = inhibition, actives largely listed as inhibitors; AID 624248; note: % is set by controls: 0 for no effect and ±100 for the full control effect; nearly all actives have a fitted effect of over 55% in size
# ELG1 MMS Luc = inhibits ELG1-dependent repair under MMS stimulation in HEK293T cells | shares compounds with ELG1 DNA repair | hit rate 53% among 670 | Potency, µM (top dose mostly 46.1 µM), without a hit: at the top dose activity change, negative = inhibition, actives largely listed as inhibitors | AID 624249 | HEK293T luciferase-tagged ELG1 level, MMS stimulated; note: % is set by controls: 0 for no effect and ±100 for the full control effect; nearly all actives have a fitted effect of over 60% in size
# ELG1 5-FU = confirmation of ELG1 repair inhibitors: viability with 5FU; shares compounds with ELG1 DNA repair; cell viability with 5-FU, ELG1-dependent repair; Potency, µM (top dose mostly 46.1 µM), inactives show top-dose activity change, negative = viability loss, hits mostly cytotoxic; 670 tested, under 10 active;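 note: ELG1-luc HEK293T cells cotreated with 5-fluorouridine at 10 µM final; viability measured 16 h after compound addition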
# ELG1 MMS cell = confirmation of ELG1 repair inhibitors: viability with MMS. shares compounds with ELG1 DNA repair. Cell viability with MMS, ELG1-dependent DNA repair. Potency, µM (series often up to 46.1 µM), for the others: at the top dose activity change, negative = viability loss, most hits filed as cytotoxic. hit rate 33% among 670. AID 624251;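 note: ELG1-luc HEK293T cells co-treated with 10 µM MMS; viability read 16 h after compound addition; % is set by controls: 0 for no effect and ±100 for the full control effect; nearly all actives have a fitted effect of over 60% in size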
# Cell viab unstim = unstimulated viability counter-screen for ELG1 repair hits | shares compounds with ELG1 DNA repair | cell viability counter-screen, unstimulated, luminescence | Potency, µM (doses to about 45.9 µM), for inactives: at the top dose activity change, negative = loss of viability, hits mostly cytotoxic | hit rate 8% among 900 | AID 624252;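 note: compound exposure lasted 16 hours before reading; % is set by controls: 0 for no effect and ±100 for the full control effect; nearly all actives have a fitted effect of over 55% in size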
# FLuc biochem = counter-screen for ELG1 repair inhibitors: firefly luciferase inhibition; shares compounds with ELG1 DNA repair; purified firefly luciferase, luminescence counter-screen; Potency, µM (top dose mostly 57.5 µM), inactives show at the top dose activity, negative = inhibition, usual class: inhibitors; hit rate 10% among 350; AID 624253; note: % is set by controls: 0 for no effect and ±100 for the full control effect
# The depositor's hits bear a star; ? = inconclusive; / = no result shown; [ ] = dose if it differs, or a comment. The list is not random: actives were taken first. Their share in the collection is about 9.2%. Calls come from the whole dose curve; as a rule, active = well fitted curve in the direction sought with a large enough effect; inconclusive = small, poorly fitted or top-dose-only effect, or another doubt; inactive = no such curve, though single readings can be large; an effect the other way counts as inactive or inconclusive. Potency is the fitted concentration of half-maximal effect.
SMILES,SMN2 splice enh,ELG1 genotox,NPC1 promoter act,Rab9 promoter act,ELG1 DNA repair,FLuc counter,ELG1-Luc inh,ELG1 MMS Luc,ELG1 5-FU,ELG1 MMS cell,Cell viab unstim,others
C[C@@H]1CC2[C@@H]3CCC4=CC(=O)C=C[C@]4(C)[C@@]3(F)[C@@H](O)C[C@]2(C)[C@@]1(O)C(=O)NCCCCCCOC[C@H]1O[C@@H](n2cnc3cc(Cl)c(Cl)cc32)[C@@H]2OC(C)(C)O[C@@H]21 (some centres not stated),/,/,/,/,/,/,/,/,/,/,-22%[92.2 µM],ELG1 FLuc counter=21%[92.2 µM];FLuc biochem=-6%[115 µM]
COc1ccc(-c2nc(C(N)=O)c3c(n2)n(-c2ccccc2OC)c(=O)n3C)c(OC)c1,/,/,/,/,/,-1%,/,/,/,/,/,
COc1ccc(CCNC(=O)CN2c3cccc4cccc(c34)S2(=O)=O)cc1OC,/,0%,1%,5%,2.6µM*,2%,?,20%,?,-1%,?,
O=C1CCN(Cc2ccccc2)C=C1c1ccc2ccccc2c1,/,?,/,/,?,/,/,/,/,/,-2%,
CCOc1cnn(-c2ccccc2)c(=O)c1Cl,/,?,1%,2%,?,2%,/,/,/,/,/,
Cc1ccc(S(=O)(=O)NCc2ccncc2)c(C)c1C,/,0%,-3%,-5%,0%,-5%,10%,1µM*,-10%,1.1µM*,?,ELG1 FLuc counter=-8%;FLuc biochem=-4%
COCCn1c(C)cc(C(=O)COC(=O)c2cccnc2SC)c1C,/,?,/,/,?,/,/,/,/,/,?,ELG1 FLuc counter=118%;FLuc biochem=0.52µM*
CCCn1c(N2CCN(CC(=O)c3c(C)n(C)c4ccccc34)CC2)nc2c1c(=O)[nH]c(=O)n2C,-7%,-4%,4%,13%,7.3µM*,0%,3.2µM*,?,?,1%,-10%,ELG1 FLuc counter=3%;FLuc biochem=2%
COc1cccc(CNC(=O)CCCNC(=O)c2ccc(Cl)cc2)c1,/,2%,-1%,18%,-2%,1%,/,/,/,/,/,
CN(CC(=O)Nc1ccccc1Br)C(=O)c1ccc(-c2ccc(Cl)cc2)o1,/,-7%,-34%,-38%,0.37µM*,-5%,?,22µM*,-8%,25µM*,?,ELG1 FLuc counter=16%;FLuc biochem=21µM*
CSc1cccc(NC(=O)C2C3C=CC4(O3)C2C(=O)N(CCN2CCOCC2)C4C(=O)NC2CCCCC2)c1 (configuration not stated),/,-1%,2%,-6%,-13%,-1%,/,/,/,/,/,
CCc1ccc2nc(SCC(=O)Nc3ccccc3N3CCOCC3)c(C#N)cc2c1,/,0%,-35%,-29%,?,-2%,?,7.1µM*,-15%,11µM*,?,ELG1 FLuc counter=4%;FLuc biochem=3%
CCc1ccc(S(=O)(=O)/N=C2\C=C(Nc3cccc(C(=O)O)c3)C(=O)c3ccccc32)cc1,/,-26%,-17%,-7%,?,?,/,/,/,/,/,
Cc1nc2cc(-c3ccccc3)nn2c(N)c1-c1ccccc1,/,1.8µM*,1µM*,0.63µM*,?,/,/,/,/,/,0%,ELG1 FLuc counter=58%;FLuc biochem=0.37µM*
COc1ccccc1NC(=O)Nc1nc(CC(=O)Nc2ccc(F)c(F)c2)cs1,/,-3%,1%,-6%,4.6µM*,-19%,22µM*,8%,6%,-7%,?,
COCCCNC(=O)CNC(=O)c1nn(-c2ccc(OC)c(Cl)c2)c(=O)c2ccccc12,/,0%,-2%,0%,-5%,-2%,/,/,/,/,/,
O=C(c1cc(COc2ccc3ncccc3c2)on1)N1CCCC1,/,4%,-11%,-15%,?,?,41%,13µM*,-1%,16µM*,?,ELG1 FLuc counter=25%;FLuc biochem=?
O=C(Nc1ccc(S(=O)(=O)N2CCOCC2)cc1)c1ccc([N+](=O)[O-])s1,/,-5%,-8%,-4%,2.6µM*,-1%,2µM*,3.5µM*,?,4.4µM*,?,
COc1ccc(-n2c(=O)c3c4c(sc3n(Cc3c(F)cccc3Cl)c2=O)CN(C(C)=O)CC4)cc1OC,/,/,/,/,/,-2%,/,/,/,/,/,
ICC[n+]1csc2ccccc21,/,/,/,/,/,/,/,/,/,/,-1%,
CCc1nn2c(=O)cc(COC(=O)c3ccco3)nc2s1,/,/,/,/,/,-10%,/,/,/,/,/,
Fc1cccc(F)c1/C=N/Nc1ccccn1,?,13%,26%,?,?,?,/,/,/,/,/,
CNC(=S)N1N=C(c2ccc(OC)cc2)CC1c1ccc(Cl)cc1Cl (configuration not stated),/,-4%,6%,6%,4.6µM*,1%,?,-22%,?,-7%,3%,
COc1cc(C)c(Br)cc1S(=O)(=O)NCc1ccncc1,-45%,-3%,-20%,-24%,1.6µM*,0%,-7%,3.2µM*,-7%,3.2µM*,?,ELG1 FLuc counter=-6%;FLuc biochem=-1%
CCC(=O)N(CCC(c1ccc(C)cc1)c1ccco1)Cc1ccco1 (configuration not stated),/,-7%,-1%,1%,3%,4%,/,/,/,/,/,
COc1ccccc1Nc1nc(N2CCOCC2)nc(N2CCOCC2)n1,/,-8%,-5%,-4%,1.6µM*,2%,7.9µM*,2%,?,-2%,-8%,ELG1 FLuc counter=0%;FLuc biochem=4%
